From PubChem
In the library only some 19% were active in any assay of this set; here they are far more common.
DT40 TDP1 CPT – qHTS for Inhibitors of human tyrosyl-DNA phosphodiesterase 1 (TDP1): qHTS in cells in presence of CPT; chicken DT40 Tdp1-/-;hTDP1 cells + 20 nM CPT, ATP luminescence, 48 h; Potency, µM (series often up to 46.2 µM), most hits filed as inhibitors; 420,000 compounds, 12% hits; AID 686979, 2013; further: nearly all actives have a fitted effect of over 55% in size
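Chicken DT40 Tdp1-/- cells complemented with human TDP1, 400 cells/well, exposed to compounds plus 20 nM camptothecin for at least 48 h at 37 C; viability read as ATP content by CellTiter-Glo luminescence.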
DT40 TDP1 no CPT – qHTS for Inhibitors of human tyrosyl-DNA phosphodiesterase 1 (TDP1): qHTS in cells in absence of CPT; 420,000 compounds, 15% hits; Potency, µM (highest dose often 46.2 µM), hits mostly inhibitors; DT40 Tdp1-/- hTDP1 cells, no CPT, ATP luminescence, 48 h; further: nearly all actives have a fitted effect of over 55% in size
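No-CPT arm: Tdp1-/-;hTDP1 DT40 cells (400/well) plus compounds, incubated ≥48 hr at 37 °C. Readout CellTiter-Glo luminescence.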
TDP1 inh – qHTS Assay for Inhibitors of Tyrosyl-DNA Phosphodiesterase (TDP1). recombinant TDP1, AlphaScreen DNA substrate cleavage. Potency, µM (titrated, usually from 130 µM), most hits filed as inhibitors. 350,000 compounds, 0.28% hits. AID 485290, 2010; further: nearly all actives have a fitted effect of over 40% in size
Target sequence (Q9NUW8 whole entry, looked up): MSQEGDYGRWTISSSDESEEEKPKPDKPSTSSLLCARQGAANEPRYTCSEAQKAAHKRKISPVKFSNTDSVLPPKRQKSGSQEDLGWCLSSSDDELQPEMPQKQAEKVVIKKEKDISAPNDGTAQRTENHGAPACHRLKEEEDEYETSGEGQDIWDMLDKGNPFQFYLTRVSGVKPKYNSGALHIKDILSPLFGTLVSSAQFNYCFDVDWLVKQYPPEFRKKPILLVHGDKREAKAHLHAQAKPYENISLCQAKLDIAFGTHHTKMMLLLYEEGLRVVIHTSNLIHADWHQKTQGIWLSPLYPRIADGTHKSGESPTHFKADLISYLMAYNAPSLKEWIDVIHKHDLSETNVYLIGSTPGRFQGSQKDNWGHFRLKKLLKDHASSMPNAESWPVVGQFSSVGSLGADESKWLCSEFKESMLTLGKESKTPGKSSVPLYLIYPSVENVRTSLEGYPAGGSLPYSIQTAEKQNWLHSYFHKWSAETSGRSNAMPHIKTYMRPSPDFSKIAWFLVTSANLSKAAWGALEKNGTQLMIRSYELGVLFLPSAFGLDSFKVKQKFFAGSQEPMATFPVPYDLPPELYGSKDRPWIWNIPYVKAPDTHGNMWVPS
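Compounds were preincubated with Tdp1 (1 nM final) for 15 min at room temperature before substrate (15 nM final) started a 5 min reaction; beads (10 ug/ml final) were then added for 10 min before AlphaScreen detection.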
VP16 counter – VP16 counterscreen qHTS for inhibitors of ROR gamma transcriptional activity. Drosophila S2 Gal4-VP16 UAS-luciferase, luminescence, 20 h. Potency, µM (highest dose often 53.6 µM), actives largely listed as inhibitors. 310,000 compounds, 3.5% hits. AID 2546, 2010;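 further: Gal4-VP16 expression switched on by copper sulfate through the metallothionein promoter; nearly all actives have a fitted effect of over 50% in size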
RORgamma inh – qHTS for inhibitors of ROR gamma transcriptional activity; 310,000 compounds, 5.4% hits; Drosophila S2 Gal4-RORgamma UAS-luciferase reporter, 20 h; Potency, µM (series often up to 53.6 µM), hits mostly inhibitors; Nuclear receptor ROR-gamma (Mus musculus), P51450; further: nearly all actives have a fitted effect of over 60% in size
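Luciferase reporter read in Schneider cells carrying Gal4-RORγ (mouse) and UAS-Photinus luciferase; cells given compound 1 h before 700 uM copper sulfate induction, then incubated 20 h at ambient temperature.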
Of the large screens only hits and unclear results are named; the others gave an inactive call. The call rests on the fitted dose curve; in most records, active means well fitted curve in the direction sought with a large enough effect; inconclusive means small, poorly fitted or top-dose-only effect, or another doubt; inactive means no such curve, though single readings can be large; an effect the other way counts as inactive or inconclusive.

Cc1ccc(N(C(=O)Cn2nnc(-c3ccc(C)o3)n2)C(C(=O)NC2CCCC2)c2ccco2)cc1 (stereo not given)	DT40 TDP1 CPT inconclusive, DT40 TDP1 no CPT 13µM
Cc1ccc2nc(SCc3nnc(-c4ccccc4)o3)[nH]c2c1	none
CC(O)/C=C/c1cccc[n+]1C (stereo not given)	none
CCN(CC(=O)Nc1ccc(NC(C)=O)cc1)C(=O)c1cc(C)on1	none (no result: TDP1 inh, VP16 counter, RORgamma inh)
COc1cccc(C(C(=O)NCc2ccco2)N(C(=O)Cn2nnc3ccccc32)C2CC2)c1OC (stereo not given)	DT40 TDP1 CPT 18µM, DT40 TDP1 no CPT 13µM
COc1ccc(-c2ccc(CCC(=O)O)n2-c2ccccc2OC)cc1	DT40 TDP1 CPT inconclusive, DT40 TDP1 no CPT 23µM (no result: TDP1 inh)
COc1cccc(C2C=C(c3ccc(C)cc3)Nc3c(C(=O)Nc4ccc(F)cc4)cnn32)c1OC (stereo not given)	DT40 TDP1 CPT inconclusive, DT40 TDP1 no CPT 18.4µM (no result: VP16 counter, RORgamma inh)
CN(C(=O)C1CCCN(c2ncnc3c2nc2n3CCCCC2)C1)c1ccccc1F (stereo not given)	DT40 TDP1 CPT 23.1µM, DT40 TDP1 no CPT 11.6µM (no result: VP16 counter, RORgamma inh)
CCOc1ccc(S(=O)(=O)N2CCN(Cc3nc4ccc(C)cc4o3)CC2)cc1	DT40 TDP1 CPT 18µM, DT40 TDP1 no CPT inconclusive (no result: VP16 counter, RORgamma inh)
Cc1ccc(C)c(N2CCN(C(=O)Cn3nc(Cc4cccnc4)c4ccccc4c3=O)CC2)c1	DT40 TDP1 CPT inconclusive, DT40 TDP1 no CPT 23µM (no result: VP16 counter, RORgamma inh)
CCOc1ccc2c(c1)c(N=NC(=N)N)c(O)n2C	none
Cc1cc(CSc2ccccc2)ccc1NC(=O)c1cccc([N+](=O)[O-])c1	none
COc1ccc2c(c1)CCc1c(C(=O)Nc3cc(C)n(Cc4ccc(Cl)cc4)n3)noc1-2	DT40 TDP1 CPT inconclusive, DT40 TDP1 no CPT inconclusive
CC(C)(C)c1ccc(NC(=S)NCc2cccs2)cc1	DT40 TDP1 CPT inconclusive, DT40 TDP1 no CPT inconclusive, VP16 counter 10µM, RORgamma inh 7.1µM
CCC(CC)C(=O)N(C)c1c(C)nc2c(OCc3ccc(OC(F)F)cc3)cccn12	DT40 TDP1 CPT 12µM, DT40 TDP1 no CPT 12µM (no result: TDP1 inh, VP16 counter, RORgamma inh)
CN(C)S(=O)(=O)c1ccc(C(=O)Nc2nc(-c3ccccc3)c(C(=O)c3ccccc3)s2)cc1	DT40 TDP1 CPT inconclusive, DT40 TDP1 no CPT inconclusive
Cc1ccc(-c2cc(C(=O)N3CCOCC3)c3ccccc3n2)cc1	none
Cc1ccccc1C(=O)Nc1sc2c(c1C(=O)N1CCCCC1)CCC(C)C2 (stereo not given)	DT40 TDP1 CPT 18µM, DT40 TDP1 no CPT inconclusive (no result: TDP1 inh, VP16 counter, RORgamma inh)
Cc1coc2c(C)c3oc(=O)c(CCC(=O)NCCc4ccccc4)c(C)c3cc12	DT40 TDP1 CPT 13µM, DT40 TDP1 no CPT 16.4µM (no result: VP16 counter, RORgamma inh)
CCn1nc(C(C)C)cc1C(=O)N1CCCC(CO)(Cc2ccc(F)cc2F)C1 (stereo not given)	DT40 TDP1 CPT 23.1µM, DT40 TDP1 no CPT inconclusive
Cc1cc(C)c(C#N)c(SCCS(=O)(=O)c2ccc(Cl)cc2)n1	DT40 TDP1 CPT inconclusive, DT40 TDP1 no CPT inconclusive, RORgamma inh inconclusive
CC(=O)c1nc(N2C(=O)CC(Cc3cccc(C)c3)C2=O)sc1C (stereo not given)	none
Cc1cc(N2CCOCC2)nc2ccc(NC(=S)NC(C)C)cc12	DT40 TDP1 CPT inconclusive, DT40 TDP1 no CPT inconclusive, VP16 counter inconclusive, RORgamma inh 10µM (no result: TDP1 inh)
C#CCOCCOCCOCCNc1nc(N2CCN(C(=O)[C@H](CCCCN)n3cc(CN)nn3)CC2)nc(N2CCN(C(=O)[C@H](CCC(=O)O)n3cc(CN)nn3)CC2)n1	none (no result: VP16 counter, RORgamma inh)
O=c1c2nc(Br)n([C@@H]3O[C@@H]4CO[P@@](O)(=S)O[C@H]4[C@H]3O)c2nc2[nH]c(-c3ccccc3)cn12	TDP1 inh 22µM (no result: DT40 TDP1 CPT, DT40 TDP1 no CPT)
Cc1cc2ncn(/N=C/c3cc(Br)ccc3O)c2cc1C	VP16 counter inconclusive (no result: DT40 TDP1 CPT, DT40 TDP1 no CPT)
Cc1nc2c(C)cccc2c2c1CCS2	none (no result: TDP1 inh)
CCCCc1ccc(NC(=S)Nc2ccc(Nc3ccc(OC)cc3)cc2)cc1	DT40 TDP1 CPT 18µM, DT40 TDP1 no CPT 21µM, VP16 counter 1.6µM, RORgamma inh 1.1µM
O=C(NNC(=O)c1cccs1)c1ccccn1	DT40 TDP1 CPT 16µM, DT40 TDP1 no CPT inconclusive (no result: TDP1 inh, VP16 counter, RORgamma inh)
Cc1ccccc1N1C(=O)c2ccccc2N2C(=O)c3ccccc3C12 (stereo not given)	DT40 TDP1 CPT 8.2µM, DT40 TDP1 no CPT 16.4µM
COc1ccc(N(CC(=O)NC2CCCC2)C(=O)Cn2nnc(-c3ccc(OC)c(OC)c3)n2)cc1	none
COc1cccc(-c2noc(C3CCCN(C(=O)Cc4ccccc4)C3)n2)c1 (stereo not given)	DT40 TDP1 CPT 18µM, DT40 TDP1 no CPT 18µM
COc1ccccc1/C=C/CN1CCC(Oc2cc(C(=O)NC3CC3)ccc2OC)CC1	DT40 TDP1 CPT inconclusive, DT40 TDP1 no CPT 2.06µM
CCN(c1ccccc1)S(=O)(=O)c1ccc(C(=O)N(C)Cc2cccs2)cc1	DT40 TDP1 CPT inconclusive, DT40 TDP1 no CPT 23.1µM (no result: VP16 counter, RORgamma inh)
C=CCC[C@@H](Cc1ccc(F)cc1)C(=O)OC[C@H](Cc1c[nH]c2ccccc12)NC(=O)[C@@H](CC=C)CC(=O)N[C@@H](CO)Cc1ccccc1	DT40 TDP1 CPT 20.6µM, DT40 TDP1 no CPT inconclusive (no result: VP16 counter, RORgamma inh)
COCc1cc(OC)nc(-c2csc(C)n2)n1	RORgamma inh 11µM
Cc1cccc(-c2nc(CS(=O)CC(=O)N3CCN(C)CC3)c(C)o2)c1 (stereo not given)	none
CCCCCCn1c(-c2ccco2)nc2oc3cc(OC)ccc3c(=O)c2c1=O	DT40 TDP1 CPT inconclusive, DT40 TDP1 no CPT 21µM, RORgamma inh inconclusive
C=CCn1c(SCC(=O)Nc2nc(C)cs2)nnc1C(NC(=O)c1ccccc1)C(C)C (stereo not given)	DT40 TDP1 CPT inconclusive
COc1cc(-c2nc(-c3ccc(NC(=O)c4ccc(Br)o4)cc3)no2)cc(OC)c1OC	DT40 TDP1 CPT 13µM, DT40 TDP1 no CPT 16µM
CN(C)C(=O)c1ccc(-c2cncnc2NCCN2CCOCC2)cc1	none
Nc1c(C(=O)N2CCOCC2)sc2nc3c(cc12)CCC3	VP16 counter inconclusive, RORgamma inh inconclusive
O=C(NC(=S)NCc1ccc(-c2nc3ccccc3s2)cc1)c1ccco1	DT40 TDP1 CPT inconclusive, DT40 TDP1 no CPT inconclusive, VP16 counter 5.62µM, RORgamma inh 7.08µM
O=[N+]([O-])c1ccc(/C=C/c2ccncc2)cc1	DT40 TDP1 CPT inconclusive, DT40 TDP1 no CPT 13µM (no result: TDP1 inh)
CCOC(=O)c1sc(Nc2ccc(F)cc2)nc1C	DT40 TDP1 CPT inconclusive, DT40 TDP1 no CPT inconclusive
O=c1n(-c2cccc(Cl)c2)c(=O)n2n1CCC2	none
Cc1csc2nc(CNS(=O)(=O)c3ccc4c(c3)OCCO4)cn12	DT40 TDP1 CPT inconclusive, DT40 TDP1 no CPT inconclusive
Cc1ccc(-n2c(C)cc(/C=N/Nc3ccc([N+](=O)[O-])cn3)c2C)cc1	none
O=C(NCCCN1CCOCC1)c1ccccc1NS(=O)(=O)c1cc([N+](=O)[O-])ccc1Cl	none
COC(=O)N1CCC2(CC1)CN(c1ccccc1)C2	none (no result: TDP1 inh)
